NPR2 activator = human GC-B receptor activators, primary screen, HEK293 GC-B cells, cGMP TR-FRET, EC30 CNP; Atrial natriuretic peptide receptor 2 (Homo sapiens), P20594; 370,000 compounds, 0.11% hits; 0% at EC30 CNP, 100% saturating CNP; AID 1920062, 2024; activation, % at 10 µM;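 active means activation at 10 µM reaching about 35% in either raw or pattern-adjusted values, limit read from the data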
HSV augment = enhancers of HSV replication in host cells, fold increase, host cell viability; HSV replication augmentation in cells; maximum fold increase; 220,000 compounds, 0.005% hits; in the data active means maximum fold increase above about 1.5; tested in PC3 cells
H9c2 TAG inh = inhibitors of triacylglycerol accumulation, primary screen, cell-based, uHTS, fluorescence, H9c2 | AID 651582, 2012 | H9c2 cells, Nile Red lipid (TAG) fluorescence; cells loaded with 200 µM oleic acid | inhibition, % at 12.5 µM | 230,000 compounds, 0.66% hits;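 active means pattern-corrected inhibition of lipid staining of at least 50% with the nuclear-stain viability signal not falling by more than 50%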
GC-A act = GC-A stimulated cGMP production enhancers – HEK293 GC-A cells, cGMP TR-FRET, EC30 ANP, primary screen. AID 1671463, 2021. 0% at EC30 ANP, 100% saturating ANP. activation, % at 10 µM. Atrial natriuretic peptide receptor 1 (Homo sapiens), P16066. 370,000 compounds, 0.14% hits; in the data active means activation above about 40%
Efflux pump inh = inhibitors of Candida efflux pumps in yeast, primary screen, S. cerevisiae, Nile Red, multiplex | inhibition, % at 10 µM | AID 485275, 2010 | 330,000 compounds, 0.44% hits | S. cerevisiae Candida pump triplex;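 active means plate passing quality check with inhibition over a set limit, or well fluorescence over plate mean plus 4 SD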;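 further: Nile Red retained in pooled yeast measured as flow cytometry median fluorescence; higher means more Nile Red kept so more efflux inhibition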
A1 inh = caspase 3/7 activation in MEF A1-2A-BIM cells, primary screen, A1 inhibitor project, cell-based, luminescence, HTS; Caspase-Glo 3/7 luminescence, 3 h; percent of clofoctol response, vehicle zero; caspase activation, % (concentration not given with the values); 330,000 compounds, 0.066% hits; AID 2462, 2010;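 active means over half of replicate activation scores above 10%, or exactly half above 10 with the replicate mean above 10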
Hits are given with their value. In the library only some 1% were active in any assay of this set; here they are far more common.

Screening CCOc1cc(/C=C\[N+](=O)[O-])ccc1OCC(=O)Nc1ccccc1C returned HSV augment inactive, H9c2 TAG inh inactive, Efflux pump inh inactive and A1 inh 31.
`N#C/C(=C/c1ccc(O)c(O)c1)c1nc2ccccc2[nH]1` gave NPR2 activator inactive, GC-A act inactive, Efflux pump inh 2.0 and A1 inh inactive.
CC(=O)NC(c1cc(Cl)c2cccnc2c1O)C(C)C (centres undefined) was read as NPR2 activator inactive, H9c2 TAG inh 65, GC-A act inactive, Efflux pump inh inactive and A1 inh inactive.
For COc1cc(/C=C2\C(=O)N(CCC#N)N=C2C)ccc1OCC(=O)Nc1ccccc1 the results were NPR2 activator 47, HSV augment inactive, GC-A act 53, Efflux pump inh inactive and A1 inh inactive.
O=C(CSc1nnc(-c2ccccn2)n1Cc1ccco1)Nc1ccc(Oc2ccccc2)cc1 was read as NPR2 activator inactive and GC-A act inactive.
Screening COc1ccc(CCNC(=O)C2CCCN(S(=O)(=O)c3ccc(F)cc3)C2)cc1OC (centres undefined) returned NPR2 activator inactive, H9c2 TAG inh inactive, GC-A act inactive, Efflux pump inh inactive and A1 inh inactive.
`CCOc1cc(/C=C2/C(=N)N3C=CSC3=NC2=O)ccc1OCCCOc1ccccc1C` gave NPR2 activator inactive, HSV augment inactive, GC-A act inactive, Efflux pump inh inactive and A1 inh 41.
`C#CCN(C[C@H]1[C@H](OC(=O)NC2CC2)[C@H](OC(=O)NC2CC2)C[C@@H](C(=O)OC)[C@H]1C(=O)OC)S(=O)(=O)c1ccc(C)cc1` gave NPR2 activator inactive, H9c2 TAG inh inactive and GC-A act inactive.
`Nc1nc(-c2ccccc2)cc(N2CCCCC2)n1` gave NPR2 activator inactive, HSV augment inactive, H9c2 TAG inh 76, GC-A act inactive, Efflux pump inh inactive and A1 inh inactive.
Cc1cc(C)cc(Cn2ncc(Cl)c(Cl)c2=O)c1 was read as NPR2 activator inactive, HSV augment inactive, GC-A act inactive, Efflux pump inh inactive and A1 inh 6.7.
`C=CCn1c(SCc2ccc(C#N)cc2)nnc1-c1ccco1` gave NPR2 activator inactive and GC-A act inactive.
`COc1cccc(-c2nc(NC(C)C)c3ccccc3n2)c1O` gave NPR2 activator inactive, HSV augment inactive, GC-A act inactive, Efflux pump inh inactive and A1 inh inactive.
Screening COc1ccc(/C=C/C(=O)NCC(=O)N/N=C/c2cc(Br)ccc2OC)cc1 returned NPR2 activator inactive, HSV augment inactive, GC-A act inactive, Efflux pump inh inactive and A1 inh inactive.
Cc1nc2ccc(NC(=O)Cc3ccc(Br)cc3)cc2s1 was read as NPR2 activator inactive, HSV augment inactive, H9c2 TAG inh inactive, GC-A act inactive, Efflux pump inh inactive and A1 inh inactive.
O=c1c(Cl)c(Cl)cnn1Cc1ccccc1Cl was read as NPR2 activator inactive, GC-A act inactive, Efflux pump inh inactive and A1 inh 8.3.
Cc1ccc2c(c1)-c1c(cnn1CC(=O)NCCc1ccc(Cl)cc1)CO2 was read as NPR2 activator inactive and GC-A act inactive.
Screening COC(=O)C1CN(C2CCCC2)CCS(=O)(=O)N1Cc1ccccc1 (centres undefined) returned NPR2 activator inactive and GC-A act inactive.
N=C1C(c2nc3ccccc3s2)=C(O)CN1Cc1ccccc1 was read as NPR2 activator inactive, HSV augment inactive, H9c2 TAG inh inactive, GC-A act 46, Efflux pump inh inactive and A1 inh inactive.
For CCc1ccc2nc(N(CCCN(C)C)C(=O)c3ccc(S(=O)(=O)N4CCc5ccccc5C4)cc3)sc2c1 the results were NPR2 activator inactive, H9c2 TAG inh inactive, GC-A act inactive, Efflux pump inh inactive and A1 inh 24.
`O=C(O)CC1c2ccccc2CCN1S(=O)(=O)c1ccccc1` (centres undefined) gave NPR2 activator inactive, H9c2 TAG inh inactive, GC-A act inactive, Efflux pump inh inactive and A1 inh inactive.
CCOC(=O)c1cccc(-c2cc(C(=O)OC)c3n(c2=O)CCC3)c1 was read as NPR2 activator inactive and GC-A act inactive.
C=CC[N+]1(CC=C)CCOCC1 was read as NPR2 activator inactive, HSV augment inactive, H9c2 TAG inh inactive, GC-A act inactive, Efflux pump inh inactive and A1 inh 8.6.
For Cc1ccc(S(=O)(=O)N2c3ccccc3C[C@H]2CC=C(c2ccccc2)c2ccccc2)cc1 the results were NPR2 activator inactive and GC-A act inactive.
For N/C(=N\OC(=O)c1ccc(Cl)cc1Cl)c1ccncc1 the results were NPR2 activator inactive, HSV augment inactive, H9c2 TAG inh inactive, GC-A act 43, Efflux pump inh inactive and A1 inh inactive.
CCOC(=O)c1sc(NC(=O)c2sccc2C)cc1C was read as NPR2 activator inactive, HSV augment inactive, H9c2 TAG inh 51, GC-A act inactive, Efflux pump inh inactive and A1 inh inactive.
N#Cc1c(N)[nH]c2ccc(Sc3ccccc3)cc12 was read as NPR2 activator 44, H9c2 TAG inh 54 and GC-A act 59.
COc1ccc(Cn2c(NC(=O)c3ccccc3)nc(Cc3ccccc3)c2-c2ccccc2)c(OC)c1 was read as NPR2 activator inactive and GC-A act inactive.
For COc1ccccc1-n1cnc2cc(NCc3cccs3)ccc21 the results were NPR2 activator inactive, HSV augment inactive, H9c2 TAG inh 58, GC-A act inactive, Efflux pump inh inactive and A1 inh inactive.
For COc1ccc(OC)c(C2=Nn3c(nnc3-c3cc(OC)c(OC)c(OC)c3)SC2)c1 the results were NPR2 activator inactive, HSV augment inactive, GC-A act inactive, Efflux pump inh inactive and A1 inh inactive.
NC(=O)c1cccc(-c2coc3c(C(=O)NC4CCCCC4)cccc23)c1 was read as NPR2 activator 35, H9c2 TAG inh inactive and GC-A act inactive.
Screening Cc1nc(N2CCN(c3ccccn3)CC2)c2c(C)c(C(=O)N3CCN(c4ccc(F)cc4)CC3)sc2n1 returned NPR2 activator inactive, GC-A act inactive, Efflux pump inh 0.5 and A1 inh inactive.
COc1ccc(CCNc2nc3ccccc3n3cnnc23)cc1OC was read as NPR2 activator inactive, HSV augment inactive, H9c2 TAG inh inactive, GC-A act inactive and Efflux pump inh inactive.

Assay outcomes deposited in PubChem by several laboratories.
